Here are results for 21 molecules from PubChem BioAssay (EPA / NIEHS).

Inconclusive results are not listed. Calls of active or inactive are those of the source. How the source made its calls: active means hit-call score of the fitted dose curve at least 0.9, where 1 is the maximum; inconclusive means response in the unintended direction; inactive means score below 0.9.

A short description of the test: CCTE_Shafer_MEA_acute_LDH: CCTE's Lactate Dehydrogenase Assay for Cytotoxicity in the Neural Acute Assay, Shafer Lab (AID 2284086).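 Further: active means LDH release rises above DMSO vehicle level.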 As for the experimental part: CCTE_Shafer_MEA_acute assay is conducted using Axion Biosystems 48 well microelectrode array (MEA) plates and Maestro recording system. Each well of the MEA plate contains a grid of 16 microelectrodes embedded in the culture surface. Electrically active cells, such as neurons, can be cultured over the electrodes, and electrical activity in these cells can be recorded extracellularly. The spontaneous firing of neurons is captured from each electrode on a microsecond timescale providing both temporally and spatially precise data. […] The CCTE_Shafer_MEA_acute assay uses primary cultures of rat cortical neurons. As these cultures mature over time, neural networks develop functional activity and form cohesive networks in which electrical activity can be highly coordinated. Baseline 40-minute recordings are made on days post-plating 13 or 15, followed by a secondary 40-minute recording after chemical exposure.CCTE_Shafer_MEA_acute_LDH is a component of the CCTE_Shafer_MEA_acute assay. It measures the lactate dehydrogenase enzyme activity using spectrophotometry.Data from the assay component CCTE_Shafer_MEA_acute_LDH was analyzed into 1 assay endpoint. This assay endpoint, CCTE_Shafer_MEA_acute_LDH, was analyzed in the positive analysis fitting direction relative to DMSO as the negative control and baseline of activity. Using a type of viability reporter, gain-of-signal activity can be used to understand cell viability.
Immediately following the 40 min recording in the presence of compounds, 50 uL of media was removed from each well and transferred to a sterile 96-well plate. This was used to determine LDH released from cells during compound exposure using a kit from Promega where absorbance was determined in a Molecular Devices VersaMax plate reader at 490 nm.
Consider `OC12N=C(c3ccccc3)SC1Cc1cc(Cl)ccc12` (stereo unspecified), for which the molecule was called inactive.

In the case of `O=c1[nH]sc2ccccc12`, the outcome was inactive.

Regarding `CN(C[C@@H](CC[N+]12CCC(C3CCCCC3)(CC1)CC2)c1ccc(Cl)c(Cl)c1)C(=O)c1cc(C(F)(F)F)cc(C(F)(F)F)c1`, the result was inactive.

Turning to `Clc1ccccc1C(c1ccccc1)(c1ccccc1)n1ccnc1`, the molecule was called inactive.

For `CCCCCCCCOC(=O)c1cc(O)c(O)c(O)c1`, the outcome was inactive.

In general, AC50 refers to the concentration at which the activity in the assay is half-maximal. Regarding `CN(C)c1ccc(C(=C2C=CC(=[N+](C)C)C=C2)c2ccc(N(C)C)cc2)cc1`, the AC50 is 7.76 µM (active).

Consider `c1ccc2n[nH]nc2c1`, for which the result was inactive.

With `CC(=O)N1CCN(c2ccc(OC[C@H]3CO[C@](Cn4ccnc4)(c4ccc(Cl)cc4Cl)O3)cc2)CC1`, the molecule was called inactive.

As for `O=C1O[C@H]([C@@H](O)CO)C(O)=C1O`, the outcome was inactive.

`Cc1c2ccccc2c(C)c2c1ccc1ccccc12`: the call was inactive.

As for `COc1cccc([C@H](O)C2CCN(CCc3ccc(F)cc3)CC2)c1OC`, the call was inactive.

With `NCc1cccc(C2CCN(C(=O)c3ccc(C#Cc4ccccc4F)o3)CC2)c1`, the result was inactive.

Turning to `CC1=CC(=O)/C(=C(/C)O)C(=O)O1`, the molecule was classed as inactive.

As for `COc1cc(C(=O)NC2CCN(C)CC2)ccc1Nc1ncc2c(n1)N(C1CCCC1)CC(F)(F)C(=O)N2C`, the call was inactive.

For the molecule `CO[C@H]1/C=C/O[C@@]2(C)Oc3c(C)c(O)c4c(O)c(c(/C=N/N5CCN(C)CC5)c(O)c4c3C2=O)NC(=O)/C(C)=C\C=C\[C@H](C)[C@H](O)[C@@H](C)[C@@H](O)[C@@H](C)[C@H](OC(C)=O)[C@@H]1C`, the outcome was inactive.

Consider `CN(C)C(=O)C1(N2CCCCC2)CCN(CC[C@@]2(c3ccc(Cl)c(Cl)c3)CN(C(=O)c3ccccc3)CCO2)CC1`, for which the molecule was classed as inactive.

As to `O=C(O)c1ccccc1-n1cc(C(=O)O)c(=O)c2cc(Nc3c(F)cc(F)cc3Cl)c(Cl)cc21`, the molecule was classed as inactive.

Consider `NC(=O)c1nc(-c2cccc(-c3cc(F)ccc3OCC(F)(F)C(F)(F)F)c2)n[nH]1`, for which the call was inactive.

As for `CCN(CC)C(=O)c1cc(S(=O)(=O)Cc2ccccc2)c(N2CCC(c3ccccc3)CC2)cc1N(CC)CCN(C)C`, the call was inactive.

`Cc1cc2c(cc1C(F)(F)F)N(C(=O)Nc1ccc(Oc3cccnc3C)nc1)CC2`: the molecule was classed as inactive.

As for `CC(O)CC(C)(C)O` (stereo unspecified), the result was inactive.
